Screens deposited in PubChem BioAssay by National Center for Advancing Translational Sciences (NCATS).
Compounds with a hit are over-represented: about 1.7% of the library has one in this group of screens.
TRHR enhancer: allosteric enhancers of human TRH receptor | enhancement, % at 2 µM | TRHR cells, fluo-8 calcium fluorescence, EC20 TRH enhancement | P34981 | 360,000 tested, 0.66% active; in the data active means enhancement above about 30%
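TRHR-expressing cells loaded with fluo-8 calcium dye were read kinetically (ex 480/em 530) during compound addition, then stimulated with an EC20 of TRH (10 nM final). Enhancement of the Gq-mediated intracellular calcium response was scored.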
KCNH2 3.1 inh: inhibitors of human KCNH2 3.1 potassium channel isoform. U2OS KCNH2 3.1, thallium flux FluxOr; hits give low values. activity change, % (tested at about 1.8 µM). 340,000 tested, 0.95% active. AID 720553;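 active means maximum activity change below -70%; inconclusive means maximum activity change from -70% to -50%; inactive means maximum activity change above -50%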;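 further: thallium influx rate constant from kinetic fluorescence after stimulation buffer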
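FluxOr-based Tl+ influx in U2OS cells transduced with KCNH2 3.1 virus; rate constants normalized to DMSO controls.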
TRPML1 agonist: agonists of human TRPML1 channel | activation, % (no concentration beside the values) | 410,000 tested, 0.12% active | Q9GZU1 | TRPML1-expressing cells, Ca2+ dye fluorescence, FDSS; in the data active means activation above about 50%; inconclusive means mostly about 30% to 49%
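In this qHTS format, compounds were pin-transferred onto Ca8-dye-loaded TRPML1-DL cells induced with Tet overnight, and intracellular Ca2+ fluorescence was recorded kinetically for 110 s after a 10 s baseline. A subsequent 4uM final 54-4 (EC80) addition followed by a second 110 s read served as the antagonist phase.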
hERG WT inh: blocks the wildtype human KCNH2 potassium channel. activity change, % at 1.84 µM. Q12809. 340,000 tested, 0.37% active. U2OS, BacMam KCNH2, thallium flux FluxOr; hits give low values;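 active means maximum activity change below -70%; inconclusive means maximum activity change between -70% and -50%; inactive means maximum activity change above -50%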
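U2OS cells transduced with wild-type KCNH2 virus are loaded with FluxOr dye for 45 min, and thallium flux is measured in kinetic reads before and after stimulation buffer. Rate constants are normalized to DMSO controls.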
TRHR ag: TRH receptor (human) agonism | 360,000 tested, 0.18% active | P34981 | TRHR cells, calcium flux fluo-8, FDSS agonist mode | activation, % at 2 µM; in the data active means activation above about 30%
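Read-out: compound-evoked intracellular calcium rise in TRHR cells, fluo-8 dye, kinetic FDSS fluorescence at 1 s/cycle following a 10-cycle baseline. Cells cultured overnight before dye loading (30 min–1.5 h, RT).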
TRPML1 inh: inhibitors of human TRPML1 channel | Q9GZU1 | TRPML1-inducible cells, Ca2+ dye fluorescence, FDSS; hits give low values; inhibition of EC80 agonist-evoked calcium signal | activity change, negative = inhibition, % (concentration not given with the values) | 390,000 tested, 0.02% active | AID 624415; in the data active means activity change below about -50%; inconclusive means between about -30% and that limit;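 further: stimulus is agonist 54-4 at its EC80 concentration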
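Calcium fluorescence in TRPML1-DL cells induced overnight with Tet: a 110 s read after compound pin addition, then a 110 s antagonist read after challenge with 54-4 at 4 uM final (EC80).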
Large screens that a line does not name were inactive.

O=C(COC(=O)c1cc(S(=O)(=O)N2CCCCC2)ccc1N1CCOCC1)NCCc1ccc(F)cc1	TRHR enhancer 31
Cc1ccccc1NS(=O)(=O)c1ccc2[nH]cc(C(=O)NCCc3ccccc3)c(=O)c2c1	none (no result: KCNH2 3.1 inh, hERG WT inh)
O=C(Nc1cc(Cl)ccc1-n1cncn1)c1cn2ccccc2n1	none
Cc1cc(Cl)c2oc(C(=O)N3CCN(c4ccncc4)CC3)c(C)c2c1	hERG WT inh -138 (no result: TRHR enhancer, TRHR ag)
CCOC(=O)C1(Cc2ccccc2)CCN(Cc2cccn2-c2nccs2)CC1	none
Cc1ccc(C(=O)NC(=S)NNC(=O)c2ccccc2)cc1	TRPML1 agonist 69, TRHR ag 31
Cc1ccc(-c2nc3ccccn3c2NCc2ccc3c(c2)OCO3)cc1	KCNH2 3.1 inh -92
CCCCc1ccc(NC(=O)N2CCN(c3cc(C)nc4ccccc34)CC2)c(C)c1	KCNH2 3.1 inh -94 (no result: TRPML1 agonist, TRPML1 inh)
C=CC[C@@H](CC(=O)N[C@@H](CO)Cc1ccccc1)C(=O)N[C@H](COC(=O)[C@@H](CC=C)Cc1ccc(F)cc1)Cc1c[nH]c2ccccc12	none (no result: TRHR enhancer, TRHR ag)
CC(C)NS(=O)(=O)c1ccc(OCC(=O)Nc2ccc3c(c2)OCO3)cc1	none (no result: hERG WT inh)
CC1(C(=O)NS(=O)(=O)c2ccc3c(c2)CCO3)CCN1C(=O)C1(c2ccc(Cl)cc2)CC1 (centres undefined)	none (no result: TRHR enhancer, KCNH2 3.1 inh, hERG WT inh, TRHR ag)
CCc1cc2c(cc3c(=O)n(CC(=O)NC4CCCCC4)ncn32)s1	TRHR enhancer 43.6 (no result: KCNH2 3.1 inh, hERG WT inh)
CCOc1ccc(/C=C/C(=O)c2c(O)c3ccccc3oc2=O)cc1	none
CC(=O)c1sc2nc(-c3cccs3)cc(C(F)(F)F)c2c1N	TRPML1 agonist inconclusive, TRHR ag 41
CCOC(=O)c1ccc(NC(=O)CSc2nnc(-c3cccs3)n2CC)cc1	KCNH2 3.1 inh -93
Cc1csc(N=Nc2ccc(N(C)C)cc2)[n+]1[O-]	none (no result: TRHR enhancer, TRHR ag)
COc1ccc(C(=O)Nc2nnc(CC(=O)N/N=C/c3ccc(O)cc3O)s2)cc1	TRHR ag 52 (no result: KCNH2 3.1 inh, TRPML1 agonist, hERG WT inh, TRPML1 inh)
CN(C)c1ccc(/C=C/C(=O)c2c(O)c3ccccc3oc2=O)cc1	TRHR ag 38, TRPML1 inh inconclusive
O=C(NC(=S)NNC(=O)c1ccccc1O)c1ccccc1	none
O=C(Cn1ncn2c(cc3sccc32)c1=O)NC1CCCC1	KCNH2 3.1 inh -77.3
Cc1ccc(S(=O)(=O)N2CCN(C(=O)CCn3cncn3)CC2)cc1C	none
CN1CCc2c(sc3c2C(=O)NC(c2ccc(OC(=O)c4ccc(Cl)cc4)cc2)N3)C1 (centres undefined)	TRHR ag 71 (no result: KCNH2 3.1 inh, hERG WT inh)
O=[S+]([O-])(c1ccc2c(c1)OCCO2)N1CCN([S+](=O)([O-])c2ccc(F)cc2Cl)CC1	none (no result: KCNH2 3.1 inh, TRPML1 agonist, hERG WT inh, TRPML1 inh)
COCCCN(C(=S)Nc1cc(C)cc(C)c1)C(C)c1ccncc1 (centres undefined)	KCNH2 3.1 inh -72
O=C(N[C@H]1CC1c1ccccc1)c1ccc([N+](=O)[O-])cc1 (some centres undefined)	none
COc1ccc(C(=O)NC(=S)N(Cc2ccccc2)Cc2ccccc2)cc1	hERG WT inh -102.2
CCOc1ccc(S(=O)(=O)N2CCN(S(=O)(=O)c3ccc(C(C)=O)cc3)CC2)cc1	none
CCN1CCN(c2ccc(S(=O)(=O)N3CCCCC3)cc2NC(=O)COc2ccc(Cl)cc2)CC1	KCNH2 3.1 inh inconclusive
O=C(NCC1CCCO1)c1ccc(Br)c(S(=O)(=O)N2CCOCC2)c1 (centres undefined)	none
O=C(c1cccc(F)c1)N1CCCc2ccccc21	none
CCCN(CCC)c1ccc(/C=C/c2sc3ccccc3[n+]2CCCCI)cc1	none (no result: TRHR enhancer, KCNH2 3.1 inh, hERG WT inh, TRHR ag, TRPML1 inh)
C=CCNC(=O)c1onc(CSc2cccc3ccccc23)c1C(=O)O	TRHR enhancer 33
CN(CC(=O)N1CCCC1)S(=O)(=O)c1ccc(Cl)cc1	TRHR enhancer 30.3
